Only some compounds are listed: those with a hit (about 19% of all), similar ones and a draw of the others.
HT1080NT lethal: kills 2HG-producing HT-1080-NT fibrosarcoma cells; HT-1080-NT fibrosarcoma viability, CellTiter-Glo ATP luminescence, 48 h; Potency, µM (titrated, usually from 46.1 µM), inactives show at the top dose activity, negative = less viability, usual class: cytotoxic; 360,000 tested, 1.6% active; AID 686970;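 note: NT is the 2HG producing partner of a matched IDH1 knockdown line; potency is the fitted concentration of half-maximal effect; 0% = DMSO-treated cells and -100% = media-only wells without cells; nearly all actives have a fitted effect of over 55% in size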
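Compounds were tested in concentration-response format on HT-1080-NT cells for 48 hours at 37 degrees C. Cell viability came from CellTiter-Glo luminescence; curves were classified by r2, response magnitude and activity.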
IL1B secr inh: inflammasome signaling inhibition, IL-1 beta readout; THP-1 LPS/ATP IL-1B secretion, AlphaLISA, 16 h; active compounds read low; activity change, % at 57.5 µM; 360,000 tested, 4.7% active; in the data active = activity change below about -50%; inconclusive = mostly about -30% to -49%
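THP-1 cells pretreated 1 hr with compounds (up to 57.5 uM final), then stimulated with LPS (250 ng/mL final) plus ATP (1.25 mM final); secreted IL-1B measured by AlphaLISA after 16 hr, decreased signal indicating inhibition.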
TDP1 cell noCPT: qHTS for Inhibitors of human tyrosyl-DNA phosphodiesterase 1 (TDP1): qHTS in cells in absence of CPT; Potency, µM (doses to about 46.2 µM), without a hit: top-dose activity change, negative = growth inhibition, actives largely listed as inhibitors; AID 686978, 2013; DT40 Tdp1-/- hTDP1 cells, no CPT, ATP luminescence, 48 h; 420,000 tested, 15% active; note: potency is the fitted concentration of half-maximal effect; nearly all actives have a fitted effect of over 55% in size
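Compound effects on proliferation are scored in DT40 Tdp1-/-;hTDP1 cells in the absence of CPT. ATP levels (CellTiter-Glo luminescence) are recorded after a ≥48 hr, 37 °C incubation.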
TDP1 cell CPT: growth inhibition of DT40 Tdp1-/-;hTDP1 cells with camptothecin (screen for TDP1 inhibitors). chicken DT40 Tdp1-/-;hTDP1 cells + 20 nM CPT, ATP luminescence, 48 h. Potency, µM (top dose mostly 46.2 µM), for inactives: top-dose activity change, negative = growth inhibition, usual class: inhibitors. 420,000 tested, 12% active; note: potency is the fitted concentration of half-maximal effect; nearly all actives have a fitted effect of over 55% in size
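Chicken DT40 Tdp1-/- cells stably complemented with human TDP1 were seeded at 400 cells/well in medium containing 20 nM camptothecin, exposed to pin-transferred compounds, and grown at 37 °C for at least 48 hr. Viability was read as ATP luminescence.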
HT1080 IDH1KD tx: HT-1080 IDH1 knockdown cell toxicity (counter line) | AID 686971 | Potency, µM (highest dose often 46.1 µM), without a hit: at the highest dose activity, negative = toxicity, most hits filed as cytotoxic | HT-1080 IDH1 knockdown viability, ATP luminescence, 48 h | 360,000 tested, 2% active;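 note: potency is the fitted concentration of half-maximal effect; 0% = DMSO wells and -100% = cell-free medium wells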
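CellTiter-Glo luminescence after 48 h compound exposure at 37 degrees C of IDH1-knockdown HT-1080 cells in 5% FBS RPMI. %Activity scaled between DMSO wells and cell-free media wells, with curves fitted and assigned curve classes.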
* = called active by the depositor; ? = inconclusive; . = no result given; ! = a repeat was not active. Unless noted, calls come from the whole dose curve; as a rule, active = well fitted curve in the direction sought with a large enough effect; inconclusive = small, poorly fitted or top-dose-only effect, or another doubt; inactive = no such curve, though single readings can be large; an effect the other way counts as inactive or inconclusive. Unless noted, % is set by controls: 0 for no effect and ±100 for the full control effect.

SMILES	HT1080NT lethal	IL1B secr inh	TDP1 cell noCPT	TDP1 cell CPT	HT1080 IDH1KD tx
O=C(C1CCN(S(=O)(=O)c2cc(Cl)ccc2Cl)CC1)N1CCCC1	-7.0%	-16.0	-25.1%	-0.7%	-2.8%
Cc1ccc(Cl)c2sc(N3CCN(C(=O)C4CC4)CC3)nc12	.	.	?	-6.1%	.
Cc1ccc(NC(=O)CN(C)C(=O)CCSc2ccc(F)cc2)cc1	-4.9%	8.9	-22.1%	?	0.4%
Cc1ccc(CNC(=O)CCCCCn2c(=O)[nH]c3ccccc3c2=O)cc1	.	.	0.82µM*	0.651µM*	.
CN(Cc1nc(-c2ccc(Cl)cc2)no1)C(=O)c1ccco1	-17.8%	-8.6	?	-25.7%	-13.6%
C=CCNC(=O)/C(C#N)=C/c1c(N2CCN(c3ccccc3)CC2)nc2c(C)cccn2c1=O	0.2%	55.4	?	5.9%	12.8%
Cc1cccc(-c2nnc(SCC(=O)Nc3cccc(C(=O)N4CCOCC4)c3)n2C)c1	17.4%	18.1	-18.7%	24.4%	9.0%
CCCc1cc(=O)oc2cc(C)cc(OC(C)C(=O)NCc3cccnc3)c12 (stereo not drawn)	-0.6%	-17.0	24.9%	-5.4%	-1.8%
O=C(NCc1ccncc1)C12CC3CC(CC(C3)C1)C2	2.3%	13.2	-9.4%	9.8%	-5.6%
COc1ccc(CN2CCC(=O)N([C@H](CO)CC(C)C)CC2)cc1	-0.1%	9.4	?	?	12.3%
O=C(Nc1cccc(F)c1)N1CC[C@@]2(CCCN(C(=O)c3csnn3)C2)C1	.	.	-8.5%	13.0%	.
CC(OC(=O)CSc1ccc(F)cc1)C(=O)NC1(C#N)CCCCC1 (stereo not drawn)	-0.1%	37.0	-2.3%	-18.6%	0.0%
O=c1c(Cc2c(F)cccc2Cl)c(O)ccn1CCCN1CCOCC1	-3.1%	-13.5	-5.1%	3.0%	-5.2%
Cc1c(C(=O)OCCOc2ccccc2)[nH]c2c1C(=O)CC(c1ccccc1Cl)C2 (stereo not drawn)	.	.	1.46µM*	1.46µM*	.
O=C(NCCc1nc(-c2ccccc2Cl)no1)C1CCCCC1	-0.8%	6.6	-14.9%	-12.4%	-0.7%
CCc1[nH]nc(C(=O)N2CCCC(C(=O)c3cccc(C(F)(F)F)c3)C2)c1C (stereo not drawn)	-8.8%	15.0	?	?	-25.2%
COc1ccc(C(=O)N2CCN(c3nc4cc(C)ccc4cc3C#N)CC2)c(OC)c1	-6.4%	-59.1*	16.4µM*	16.4µM*	-25.1%
CCOc1ccccc1NC(=O)COC(=O)CCOc1cc(C)ccc1C	3.6%	13.9	-24.0%	-11.1%	8.9%
COC(=O)CCCn1c(C)cc(C(=O)CCl)c1C	20.6µM*	-93.1*	10.3µM*	6.51µM*	?
CN(C)c1ccc(NC(=O)C2(c3cccs3)CCOCC2)cc1	.	.	-2.2%	-4.1%	.
C=CCNC(=O)c1cc(C(=O)C(C)c2ncc(C(F)(F)F)cc2Cl)c[nH]1 (stereo not drawn)	-3.4%	39.7	-11.5%	8.2%	-18.0%
C=CCN=C1CC(C)(C)C(C(=O)OC)C(O)=C1C(=O)CCC (stereo not drawn)	-0.7%	-10.2	-11.1%	-23.4%	-2.5%
Cc1ccccc1CN1C2=NCCN2c2ccccc21	-9.0%	-5.3	?	?	9.8%
CC[C@@H]1C(c2ccc(F)cc2)=NN(c2ccc(Br)cc2)[C@H]1C(=O)N1CCOC1=O	-16.0%	-73.6*	?	?	-22.5%
O=C(Nc1ccccc1Cl)c1cc(C2CCCN(C(=O)c3ccccc3)C2)on1 (stereo not drawn)	?	-9.1	?	18.4µM*	27.8%
SMILES	HT1080NT lethal	IL1B secr inh	TDP1 cell noCPT	TDP1 cell CPT	HT1080 IDH1KD tx
O=C(O)c1cccnc1SCC(=O)N1CCCc2ccccc21	-0.1%	24.1	3.1%	-8.9%	-0.3%
Cc1ccc(Cn2c(SCC(C)C)nc3c2c(=O)n(C)c(=O)n3C)cc1	-0.7%	-27.6	25.9µM*	25.9µM*	-6.2%
COc1ccc(NC(=O)c2cc(S(=O)(=O)N3CCCCC3)c[nH]2)c(OC)c1	-6.3%	-2.7	-29.3%	-20.1%	-8.1%
Clc1ccc(CN2C3=NCCCN3c3ccccc32)cc1Cl	?	.	14.6µM*	-119.5%	?
CCOc1ccc(N2C(=O)C3=C(C(c4ccc(Cl)cc4)=NCCN3)C2c2cccnc2)cc1 (stereo not drawn)	?	-5.5	?	?	14.6µM*
Cc1ccc(-n2c(=O)c3c4c(sc3n(Cc3cccc(Cl)c3)c2=O)CCC4)cc1C	.	.	-17.3%	?	.
Cc1ccccc1NC(=O)Cc1nc(COC(=O)CSc2ccccc2)cs1	0.4%	17.1	-3.5%	1.4%	0.9%
C=C1SC(Nc2c(C)cc(C)cc2C)=NC12CCCCC2	-0.7%	-68.6*	18.4µM*	?	-0.2%
Cn1nccc1NS(=O)(=O)c1ccc(NC(=O)C(F)(F)F)cc1	20.5%	.	-10.1%	1.6%	19.7%
COc1cc(OC)c(NC(=O)Cn2c(=O)oc3cc(S(=O)(=O)N4CCCC4)ccc32)cc1Cl	.	.	18.4µM*	?	.
CCCCN1CC(COCc2ccccc2)Oc2cccc(N3CCCC3)c2S1(=O)=O (stereo not drawn)	-1.2%	14.6	16.4µM*	?	-0.6%
O=C(NCc1ccc(F)cc1)c1ccc(CSc2nc3ccncc3n2Cc2ccc(F)cc2)cc1	.	.	-96.9%	23.1µM*	.
O=C(Nc1nc(-c2ccccc2)cs1)C1CCCCN1S(=O)(=O)c1ccc(Cl)cc1 (stereo not drawn)	?	32.7	?	?	?
O=C(CCc1ccccc1)N1CCc2c([nH]c3ccccc23)C1c1ccc(Cl)cc1 (stereo not drawn)	.	.	25.9µM*	16.4µM*	.
O=C(CN1C2CCCC1CC(NC(=O)c1ccccc1)C2)Nc1ccccc1C(F)(F)F (stereo not drawn)	-2.9%	-28.3	16.4µM*	?	3.4%
CCN(CC)S(=O)(=O)c1ccc2c(c1)N(CC(=O)N1CCN(c3ccc(OC)cc3)CC1)C(=O)CO2	.	.	?	20.6µM*	.
CCN1CCN(Cc2ccc(NC(=O)c3cc(NC(=O)c4cncc(-c5cccs5)c4)cc(OC)c3)cc2C(F)(F)F)CC1	?	-103.5*!	7.31µM*	16.4µM*	18.4µM*
CC1CN(C(=O)CCC(=O)NCc2cccc(Cl)c2)c2ccccc2S1 (stereo not drawn)	.	.	-28.4%	-25.3%	.
Cc1cc(NC(=O)CSCC(=O)N(c2ccc(F)cc2)C(C(=O)NC2CCCCC2)c2ccc(O)c(O)c2)no1 (stereo not drawn)	-6.0%	-50.4*	16.4µM*	?	-5.6%
CCN(CC)S(=O)(=O)c1cc(NC(=O)C2CCN(c3ncnc4sc(C)c(C)c34)CC2)ccc1Cl	?	-28.4	20.6µM*	14.6µM*	-26.2%
COC(=O)[C@@]1(Cc2ccc(F)cc2)[C@H]2c3cc(C(=O)N4CCCC4)n(Cc4cc(F)cc5c4OCOC5)c3C[C@H]2CN1C(=O)c1ccccc1	?	-28.5	?	?	?
O=C(COC(=O)c1nc(Cl)ccc1Cl)NCc1ccccc1	-0.2%	43.0	5.3%	16.9%	12.7%

Screens from PubChem BioAssay.
